G9a inh: qHTS Assay for Inhibitors of Histone Lysine Methyltransferase G9a | G9a H3K9 monomethylation, AlphaScreen, 2 h | 8.8% of 350,000 active | Histone-lysine N-methyltransferase EHMT2 (Homo sapiens), Q96KQ7 | Potency, µM (titrated, usually from 102 µM), without a hit: at the top dose activity, negative = inhibition, actives largely listed as inhibitors; also: potency is read from the fitted curve at half-maximal effect; nearly all actives have a fitted effect of over 75% in size
Target sequence (Q96KQ7 913-1193 limits assumed): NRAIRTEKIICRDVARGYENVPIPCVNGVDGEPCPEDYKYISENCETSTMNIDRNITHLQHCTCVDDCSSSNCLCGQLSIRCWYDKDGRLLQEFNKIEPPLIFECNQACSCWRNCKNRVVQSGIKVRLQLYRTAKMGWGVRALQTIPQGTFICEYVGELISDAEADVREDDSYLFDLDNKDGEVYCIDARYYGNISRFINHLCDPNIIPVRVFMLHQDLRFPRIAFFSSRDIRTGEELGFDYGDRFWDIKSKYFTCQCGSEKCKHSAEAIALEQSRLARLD
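Signal arises when biotinylated H3K9 peptide, once monomethylated, bridges streptavidin donor and antibody-captured acceptor beads. Enzyme at 20 nM was preincubated 15 min with test compounds; peptide 500 nM and SAM 20 uM then reacted for 2 h.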
Tau fibril FP: qHTS for Inhibitors of Tau Fibril Formation, Fluorescence Polarization. 0.39% of 280,000 active. Microtubule-associated protein tau (Homo sapiens), P10636. K18 P301L tau heparin fibrillization, Alexa594 FP, 6 h. Potency, µM (titrated, usually from 57.7 µM), for inactives: at the highest dose activity, negative = inhibition, hits mostly inhibitors; also: potency is read from the fitted curve at half-maximal effect; nearly all actives have a fitted effect of over 55% in size
Target sequence (P10636 561-689 P618L limits assumed): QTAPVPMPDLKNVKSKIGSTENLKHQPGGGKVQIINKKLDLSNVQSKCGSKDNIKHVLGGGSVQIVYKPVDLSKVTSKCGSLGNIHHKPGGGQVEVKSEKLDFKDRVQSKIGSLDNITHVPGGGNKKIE
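Human K18 P301L fragment (15 uM unlabeled plus 0.24 uM Alexa 594-labeled) in 100 mM sodium acetate pH 7 with compound, aggregation induced by 20 uM heparin for 6 hr at 37 C. ThT (30 uM) added for 1 hr, then Alexa 594 FP read.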
Tau fluor cs: Counterscreen qHTS for Inhibitors of Tau Fibril Formation, Fluorescence Polarization; tau K18 P301L Alexa594 fluorescence, heparin fibrillization; Potency, µM (top dose mostly 57.7 µM), for the others: at the top dose activity change, negative = decrease; 0.93% of 280,000 active; also: potency is read from the fitted curve at half-maximal effect; nearly all actives have a fitted effect of over 55% in size
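Human tau K18 P301L (15 uM unlabeled, 0.24 uM Alexa 594-labeled) in 100 mM sodium acetate pH 7 with 20 uM heparin, 6 hr at 37 C. ThT 30 uM added, 1 hr ambient; Alexa 594 FP and total fluorescence read at 555/632 nm.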
Coupling enz: qHTS Assay for Inhibitors of Fructose-1,6-bisphosphate Aldolase from Giardia Lamblia: Coupling assay counterscreen. 0.67% of 290,000 active. AID 2472, 2010. coupling enzyme system counterscreen, AmpLite Red fluorescence. activity change, negative = inhibition, % at 58.2 µM, hits read low; in the data active = activity change below about -30%
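Counterscreen lacking aldolase: glyceraldehyde-3-phosphate coupling-enzyme reagent preincubated 10 min at RT with compound (at 57.5 uM final), then substrate/coupling system with AmpLite Red added; fluorescence read at 525/598 nm after 20 min RT.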
Tau ThT inhib: qHTS for Inhibitors of Tau Fibril Formation, Thioflavin T Binding. Microtubule-associated protein tau (Homo sapiens), P10636. recombinant tau K18 P301L (four-repeat tau fragment), heparin-induced fibrillization, ThT fluorescence. Potency, µM (titrated, usually from 57.4 µM), without a hit: at the top dose activity, negative = inhibition, most hits filed as inhibitors. 2.1% of 270,000 active. AID 1460, 2008; also: potency is read from the fitted curve at half-maximal effect; nearly all actives have a fitted effect of over 55% in size
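In this qHTS, human K18 P301L tau is incubated with compound and heparin for 6 hr at 37 C, and Thioflavin T fluorescence then reports fibril load.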
Sfp inh: qHTS Assay for Inhibitors of Bacillus subtilis Sfp phosphopantetheinyl transferase (PPTase). AID 1490, 2009. Biochemical Sfp PPTase activity, qHTS. Potency, µM, inactives show largest response in the series, negative = inhibition, actives largely listed as inhibitors. 4'-phosphopantetheinyl transferase ffp (Bacillus subtilis), Q9F4F7. 3.5% of 310,000 active;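 also: the enzyme is Sfp with the accession as filed and its product quenches rhodamine fluorescence; potency is read from the fitted curve at half-maximal effect; 0% = enzyme reaction without inhibitor and -100% = no enzyme wells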
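Reaction rates are the 30-min fluorescence difference (ex 525, em 598 nm) in wells containing 15 nM Sfp, 5 uM rhodamine-CoA and 12.5 uM BHQ-2-YbbR at pH 7.6 with 10 mM MgCl2.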
Active calls of the source: *; [ ] = dose if it differs, or a comment. A selection: hits, their analogues and other compounds. The true share with any hit is near 11%. Unless noted, calls follow the shape of the dose curve; as a rule, active = well fitted curve in the direction sought with a large enough effect; inconclusive = small, poorly fitted or top-dose-only effect, or another doubt; inactive = no such curve, though single readings can be large; an effect the other way counts as inactive or inconclusive. Unless noted, % is scaled to controls: 0 for no effect and ±100 for the full control effect.

For CCN(CC)CCN1CCn2c3c(c4cc(C)ccc42)CCCC31 (stereo not given) the results were G9a inh inconclusive, Tau fibril FP -7%, Tau fluor cs -29%, Coupling enz -7, Tau ThT inhib inconclusive and Sfp inh -2%.
Cc1cccc(C(CC(=O)NCCc2ccccc2)c2ccccc2)c1O (stereo not given) was read as G9a inh 3%, Tau fibril FP -1%, Tau fluor cs -21%, Coupling enz 0, Tau ThT inhib -7% and Sfp inh 79µM*.
`O=[N+]([O-])c1ccc2nc(NS(=O)(=O)c3ccc(F)cc3)sc2c1` gave G9a inh 79µM*, Coupling enz 18 and Sfp inh -3%.
`Cc1ccc2[nH]c(=O)c(CN(Cc3cccs3)C(=S)NCc3ccco3)cc2c1` gave G9a inh 9%[59 µM], Tau fibril FP -14%, Tau fluor cs -27%, Coupling enz 0, Tau ThT inhib -7% and Sfp inh 50µM*.
Screening O=C(O)C(c1ccccc1)N1C(=O)/C(=C\c2ccc(-c3ccccc3Cl)o2)SC1=S (stereo not given) returned G9a inh 40µM*, Coupling enz 2 and Sfp inh 50µM*.
Screening Cc1ccc(NC(=S)Nc2ccc3nc(-c4ccccn4)c(-c4ccccn4)nc3c2)cc1C returned G9a inh 7.9µM*, Tau fibril FP -14%, Tau fluor cs -29%, Coupling enz -53*, Tau ThT inhib inconclusive and Sfp inh -18%.
Screening COc1cc(CN2CCN(C(=O)CC(C)C)CC2)cc(OC)c1O returned G9a inh 4µM*, Tau fibril FP -1%, Tau fluor cs -24%, Coupling enz 0, Tau ThT inhib inconclusive and Sfp inh inconclusive.
`CN(C)Cc1cc(CN(C)C)c(O)c(CCc2ccccc2)n1` gave G9a inh 50µM*, Tau fibril FP 0%, Tau fluor cs -16%, Coupling enz 0, Tau ThT inhib -15% and Sfp inh -1%.
`CS(=O)(=O)Oc1ccc2c(c1)O/C(=C\C=C\c1ccccc1)C2=O` gave G9a inh inconclusive, Tau fibril FP -7%, Tau fluor cs inconclusive, Coupling enz 4, Tau ThT inhib inconclusive and Sfp inh -22%.
For O=C(NCC(c1ccc2c(c1)OCO2)N1CCN(c2ccccc2)CC1)c1ccccc1 (stereo not given) the results were G9a inh -33%[59 µM], Tau fibril FP 11%, Tau fluor cs -18% and Tau ThT inhib -15%.
Cc1ccc2nc(Cl)c3cc(C(=O)NCCCN(C)Cc4ccccc4)sc3c2c1 was read as G9a inh inconclusive, Tau fibril FP inconclusive, Tau fluor cs -27% and Tau ThT inhib -5%.
For O=C(COc1ccccc1F)Nc1ccc(S(=O)(=O)NCc2ccco2)cc1 the results were G9a inh -12%, Tau fibril FP -10%, Tau fluor cs -15%, Coupling enz 1, Tau ThT inhib -10% and Sfp inh -4%.
CCOC(=O)Cc1csc(NC(=O)c2cc(-c3ccncc3)nc3ccccc23)n1 was read as G9a inh -44%[12.7 µM].
`O=C(O)c1ccc(/C=N/Nc2ccc(F)cc2F)cc1` gave G9a inh 35µM*, Tau fibril FP 9%, Tau fluor cs -8%, Coupling enz 7, Tau ThT inhib -9% and Sfp inh 7%.
`Cc1ccnc(Nc2nc3ccccc3o2)n1` gave G9a inh inconclusive, Tau fibril FP -4%, Tau fluor cs 1%, Coupling enz 2, Tau ThT inhib -7% and Sfp inh 71µM*.
Screening COc1ccccc1NC(=O)CC(c1cc(OC)c(OC)c(OC)c1)N1Cc2ccccc2C1=O (stereo not given) returned G9a inh inconclusive, Tau fibril FP 4%, Tau fluor cs 1% and Tau ThT inhib 7%.
`COc1ccc(C(=O)OCC(=O)Nc2c(C)cccc2C)c(OC)c1OC` gave G9a inh 41%, Coupling enz -1 and Sfp inh -2%.
`COc1cc(C2c3c(-c4cc(C)ccc4O)n[nH]c3C(=O)N2CCCO)ccc1OCCC(C)C` (stereo not given) gave G9a inh -1%[59 µM], Tau fibril FP 13%, Tau fluor cs inconclusive and Tau ThT inhib -4%.
`CN(C)CCn1nnnc1SCC1=C(C(=O)O)N2C(=O)[C@@H](NC(=O)Cc3csc(N)n3)[C@@H]2SC1` gave G9a inh 6%[21.5 µM], Coupling enz -1 and Sfp inh inconclusive.
`CN(Cc1ccc(OCC(O)CN(C)Cc2ccccc2)cc1)Cc1nccn1C` (stereo not given) gave G9a inh -106%[59 µM], Tau fibril FP -3%, Tau fluor cs -3%, Coupling enz -2, Tau ThT inhib -5% and Sfp inh -3%.
`O=C1c2cccnc2C(Nc2ccccc2)N1Cc1ccco1` (stereo not given) gave G9a inh 25µM*, Tau fibril FP -1%, Tau fluor cs -9%, Coupling enz -5, Tau ThT inhib inconclusive and Sfp inh 50µM*.
COc1ccc(CNc2cc(C)nc3ccc(OC)cc23)cc1 was read as G9a inh 35µM*, Coupling enz 1 and Sfp inh -27%.
COC/C=C/C1=CC2=CC(=O)C(C)(OC(=O)c3cccs3)C(=O)C2=CO1 (stereo not given) was read as Tau fibril FP -2%, Tau fluor cs -10%, Coupling enz 0, Tau ThT inhib -13% and Sfp inh -8%.
CC(=O)Oc1ccc(C(=O)[C@H]2[C@H]3C(=O)N(c4ccc5ccccc5c4)C(=O)[C@H]3[C@@H]3C=CC=NN32)cc1 was read as G9a inh inconclusive, Tau fibril FP -13%, Tau fluor cs inconclusive, Coupling enz 1, Tau ThT inhib inconclusive and Sfp inh 5%.
Screening O=S(=O)(c1ccc(Cl)cc1)c1cc(O)ccc1O returned G9a inh 45µM*, Coupling enz 2 and Sfp inh -17%.
For OCc1cc(CO)c(O)c(CCc2ccccc2)n1 the results were G9a inh -21%, Tau fibril FP -11%, Tau fluor cs -13%, Coupling enz 0, Tau ThT inhib -9% and Sfp inh 4%.

Compound activity deposited in PubChem by National Center for Advancing Translational Sciences (NCATS).
